Measurements taken from the supplement of paper PMC10681739.

Experiments:
ETS1 = target: T1, ETS1 (UniProt P14921); experiment: ETS1 binding intensity (PBM fluorescence), ETS1 alone (arbitrary fluorescence units); higher = stronger binding; details: ETS1 concentration 1 nM; RUNX1 concentration 0 nM
T1 sequence: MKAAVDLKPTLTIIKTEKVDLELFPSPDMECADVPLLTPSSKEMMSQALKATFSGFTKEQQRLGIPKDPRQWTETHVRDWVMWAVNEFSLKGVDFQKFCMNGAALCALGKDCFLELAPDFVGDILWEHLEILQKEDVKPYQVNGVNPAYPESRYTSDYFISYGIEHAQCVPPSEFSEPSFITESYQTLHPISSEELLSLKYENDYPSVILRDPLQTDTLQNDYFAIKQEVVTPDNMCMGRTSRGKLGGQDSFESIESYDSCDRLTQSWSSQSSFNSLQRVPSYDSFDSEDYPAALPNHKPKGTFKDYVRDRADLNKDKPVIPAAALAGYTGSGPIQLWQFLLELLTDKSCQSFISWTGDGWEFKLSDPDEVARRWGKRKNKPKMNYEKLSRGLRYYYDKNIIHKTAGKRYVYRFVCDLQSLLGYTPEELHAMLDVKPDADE

RUNX1 [1] = target: RUNX1 (UniProt Q01196); experiment: RUNX1 binding intensity (PBM fluorescence), RUNX1 alone (arbitrary fluorescence units); higher = stronger binding; details: RUNX1 concentration 2 nM; ETS1 concentration 0 nM
RUNX1, sequence (Q01196 whole entry): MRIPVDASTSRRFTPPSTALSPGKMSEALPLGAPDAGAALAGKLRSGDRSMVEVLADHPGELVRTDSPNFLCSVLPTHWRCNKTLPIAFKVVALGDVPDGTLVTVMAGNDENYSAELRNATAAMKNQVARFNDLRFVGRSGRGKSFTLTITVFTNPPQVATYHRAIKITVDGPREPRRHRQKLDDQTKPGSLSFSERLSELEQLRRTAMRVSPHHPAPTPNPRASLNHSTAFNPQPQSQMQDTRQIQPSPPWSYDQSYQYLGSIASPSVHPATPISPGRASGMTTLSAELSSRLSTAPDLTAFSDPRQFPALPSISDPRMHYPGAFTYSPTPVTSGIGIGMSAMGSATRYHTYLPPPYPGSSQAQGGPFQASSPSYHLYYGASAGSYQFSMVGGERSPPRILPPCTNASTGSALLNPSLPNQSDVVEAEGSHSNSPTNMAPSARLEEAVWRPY
Protocol: (§1)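 Cooperative gcPBM on 36-bp genomic probes with neighbouring ETS1 and RUNX1 sites. Recombinant human RUNX1 (2 nM) was incubated alone or with ETS1 (25 nM) and detected with anti-RUNX1 antibody plus Alexa488 secondary. Values are medians over 4 replicate spots; the RUNX1+ETS1 data were normalised to the RUNX1-only data. The probes sit in constant array flanks that are not printed.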

RUNX1 [2] = target: RUNX1 (UniProt Q01196); experiment: RUNX1 binding intensity (PBM fluorescence) in presence of ETS1, normalised to RUNX1-only experiment (arbitrary fluorescence units); higher = stronger binding; details: RUNX1 concentration 2 nM; ETS1 concentration 25 nM
Protocol: as §1
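For RUNX1 binding intensity (PBM fluorescence) in presence of ETS1, normalised to RUNX1-only experiment in this document: Full-length recombinant human ETS1 or RUNX1 bound to double-stranded 36-bp genomic probes on microarrays, detected by protein-specific primary antibody and Alexa488 secondary, spot fluorescence as median of four replicate spots.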
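For RUNX1 binding intensity (PBM fluorescence), RUNX1 alone in this document: Full-length recombinant human RUNX1 bound to double-stranded 36-bp genomic probes on a high-density microarray, scored as Alexa488 fluorescence per spot via anti-RUNX1 antibody, median of four replicate spots.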

Row | Sequence | ETS1 binding intensity (ETS1) | RUNX1 binding intensity (RUNX1 [1]) | RUNX1 binding intensity (RUNX1 [2])
1 | TCGCACCGGAACCCCTTGGCGGATTATGTGGGTTCC | 659 | 782 | 862
2 | CTGAAACAGGAAGCTGAGGGTGCGGTTGGGGGAGGA | 2210 | 811 | 1520
3 | AGCGACAGCGGATGCTCTCTGGCCGCAACATTCTTT | 880 | 769 | 1080
4 | ATAGTCTCTTCCTGTGTTGCAAACCACAGGTCCACC | 743 | 1050 | 2300
5 | ACCCAGTAGGGGCCAGGATGTGGTGAAAAGAGAATT | 1610 | 728 | 1020
6 | GTCCCCGTAACAGGATGTGGTGAGCTGTTATACCAC | 6710 | 802 | 4520
7 | AGGGACTTCCGGTGACCAGAGCACTAGCGCCGCAAA | 2160 | 768 | 2070
8 | GAGGAGGAAAGCGGAAGCGCTGCCCGCAGTGGTAGG | 4260 | 651 | 1270
9 | CCTGTTGATAAAACAGGATGTGGTAAAGAAGCTGGC | 9030 | 830 | 10300
10 | TGGGGGATGGCAGCAGGATGTGGTTATCTCAGAAAG | 3330 | 814 | 1940
11 | GGACCGGTGTCTGGCGGATGCGGTCGTGAAGATAGG | 1200 | 710 | 1130
12 | TGAGCCTTGGAAGGAAATGATTCACCACAATACTGT | 741 | 831 | 867
13 | GCGCGGCCCGGAAGGGGGTAACCGCTGAGTCTTTGA | 794 | 784 | 1010
14 | CAGCCTTGCCGGAAGGCAGAGTTTGTGGTCAGACCG | 1090 | 1330 | 2500
15 | CCTTGCTACAGGATGTTTTGACCACGAGCCCAGGAG | 1440 | 1090 | 1390
16 | TCCAGCTCCACAGGATGTGGTGAGTGAAGCAGCAAG | 2590 | 694 | 2380
17 | CCTGCAGCAACAGGATGTGGTTTGAAAGGATGAAAG | 7250 | 778 | 6460
18 | CAAGAGAAAGGAAGTGGAAGCTCTTGTGGTCTGGAA | 1460 | 733 | 1240
19 | CAGAGCCAAACATGCGGAAGTGGTTACGTGTACTAG | 3280 | 795 | 1900
20 | AGAGGCAGCTTCCGGAGACTGCTCTGTGGCCAGTTT | 794 | 711 | 1310
21 | CACCTCGGGGGTTTCCGGTCCGTGGTTAGCTCCTTC | 2600 | 1030 | 2930
22 | GTGCAGGGCCCGGAAGCTCAGTGTGGTTAAAGACAT | 2010 | 805 | 1540
23 | TGAGGGGCTCGCCGGGAAATGTGGTTTAGCGGCCCT | 564 | 832 | 2000
24 | CTGAGCCGGATGTTACTGGTTAGTGGTTTTCTTTAT | 3290 | 917 | 1560
25 | CCCGCTCACGCCGGAAGTGGTTTGCGTTTTCAAGAT | 14400 | 741 | 7390
26 | CTGACGCATTTCCGGCCTTTGCGGTTGATCGGTCAT | 5220 | 4410 | 18100
27 | CCTCGCCCCCTTCCGCACCCACCCCACCGCGCTCCG | 807 | 2040 | 2360
28 | GACCTGGGTTTCCTGTCTGTACATCGCGGTTCCTAC | 936 | 856 | 1830
